# Data taken from PubChem BioAssay (EPA / NIEHS).
# The source made the active and inactive calls. Rule for the calls: active = hit-call score of the fitted dose curve at least 0.9, where 1 is the maximum; inactive = score below 0.9.
# Read-out: Nuclear factor erythroid 2-related factor 2 (Homo sapiens) (UniProt Q16236)
# Assay: LTEA_HepaRG_NFE2L2: Life Technologies and Expression Analysis (LTEA) Assay for Nuclear factor erythroid 2-related factor 2 (NFE2L2) Transcription Factor using HepaRG (AID 2283527);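 for outcome: TaqMan qRT-PCR transcript level normalised to ACTB GAPDH and POLR2A housekeeping genes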
# Conditions: mRNA level, 48 h; actives raise or lower the signal
# Outline: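 Differentiated human HepaRG cells in serum-free induction medium were exposed for 48 h to eight concentrations (top 100 uM, half-log dilutions, 0.5% DMSO), in duplicate. NFE2L2 mRNA was quantified by TaqMan qRT-PCR, normalized to ACTB, GAPDH and POLR2A, with bidirectional fitting versus DMSO.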
# Nuclear factor erythroid 2-related factor 2 (Homo sapiens), sequence (Q16236 whole entry, looked up): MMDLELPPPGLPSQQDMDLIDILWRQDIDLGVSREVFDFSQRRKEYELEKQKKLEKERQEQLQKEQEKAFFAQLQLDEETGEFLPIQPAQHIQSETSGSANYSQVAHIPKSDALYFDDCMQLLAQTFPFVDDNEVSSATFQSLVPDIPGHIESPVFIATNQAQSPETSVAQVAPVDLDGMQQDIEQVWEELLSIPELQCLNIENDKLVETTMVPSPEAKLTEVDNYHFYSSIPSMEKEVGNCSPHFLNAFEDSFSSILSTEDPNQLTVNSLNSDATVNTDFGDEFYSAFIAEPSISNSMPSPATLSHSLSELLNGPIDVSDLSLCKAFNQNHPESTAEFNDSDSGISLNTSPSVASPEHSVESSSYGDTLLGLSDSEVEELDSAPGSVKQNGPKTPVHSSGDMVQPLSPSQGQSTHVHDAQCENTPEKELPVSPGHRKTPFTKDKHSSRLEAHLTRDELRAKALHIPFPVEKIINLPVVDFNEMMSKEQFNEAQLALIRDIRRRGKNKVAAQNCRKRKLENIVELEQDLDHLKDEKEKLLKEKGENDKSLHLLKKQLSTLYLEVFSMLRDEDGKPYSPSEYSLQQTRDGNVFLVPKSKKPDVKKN
SMILES,AC50,outcome
Cc1cc(CCN2CCN(c3nsc4ccccc34)CC2)cc2c1NC(=O)CC2(C)C,50 µM (active),
c1ccc2c(c1)Cc1ccccc1-2,,inactive
COC(=O)CCCCC(=O)OC,,inactive
C#C[C@]1(O)CC[C@H]2[C@@H]3CCC4=CC(=O)CC[C@@H]4[C@H]3CC[C@@]21C,,inactive
CC(=O)NC1(c2cccc(F)c2)CCN(CC[C@@]2(c3ccc(Cl)c(Cl)c3)CN(c3ccccc3)C(=O)CO2)CC1,76.3 µM (active),
CC(O)CO (configuration not stated),,inactive
COCC(C)OCC(C)O (configuration not stated),,inactive
CC(=O)CC(C)(C)O,,inactive
CC(C)(C)c1cc(C(C)(C)C)c(O)c(C(C)(C)C)c1,,inactive
CN1CCC[C@H]1c1cccnc1,,inactive
CC(C)(C)CC(C)(C)c1ccc(O)c(-n2nc3ccccc3n2)c1,,inactive
Nc1cccc2c(N)cccc12,,inactive
CCC(=C(c1ccc(O)cc1)c1ccc(OCCN(C)C)cc1)c1ccccc1,,inactive
CC[C@H](C)[C@@H](C(=O)O)n1sc2ccccc2c1=O,,inactive
OC1CCC(C2CCCCC2)CC1 (configuration not stated),,inactive
O=[N+]([O-])c1ccc(O)cc1,,inactive
CCN(CC)CCNc1ccc(CNC=O)c2sc3ccc(OC)cc3c(=O)c12,87 µM (active),
O=C(OCCOCCOC(=O)c1ccccc1)c1ccccc1,,inactive
CCC(C)(C)C1CCC(O)CC1 (configuration not stated),,inactive
CCCCCCCCOC(=O)CCCCCCCCC(=O)OCCCCCCCC,,inactive
CC[C@H](c1ccc(O)cc1)[C@@H](CC)c1ccc(O)cc1,78.8 µM (active),
CCCCCCCCC(=O)O,,inactive
